Common to all, as to assay: DAPPL (digital affinity profiling via proximity ligation, sequencing); 10 mM Tris-HCl pH 7.5, 50 mM NaCl, 1 mM DTT, 4% glycerol, room temperature, 30 min; GST-TFs on glutathione beads, 16-mer random dsDNA library, 0.1% formaldehyde crosslink after washing; high values mean tight binding
In one assay the target is T1, FEV (Homo sapiens, UniProt Q99581 1-238).
T1 sequence: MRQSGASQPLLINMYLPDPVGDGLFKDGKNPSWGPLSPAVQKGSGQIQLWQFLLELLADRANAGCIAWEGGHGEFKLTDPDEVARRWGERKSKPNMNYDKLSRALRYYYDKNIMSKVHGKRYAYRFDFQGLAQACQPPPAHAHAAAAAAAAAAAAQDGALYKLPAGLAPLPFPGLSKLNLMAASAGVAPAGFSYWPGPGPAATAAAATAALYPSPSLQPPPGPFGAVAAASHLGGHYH
Conditions: protein: recombinant; tags: N-terminal GST; dsDNA, one strand shown. The gist of the method:
(§1)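 In yeast, human transcription factors were expressed with a GST fusion, then pulled down on glutathione beads and given DNA barcodes. Pooled with a tag-only sample, they were exposed to 200 nmole of a 16-mer random double-stranded DNA library (Tris/NaCl/DTT/glycerol buffer, room temperature, 30 min), washed, crosslinked with 0.1% formaldehyde, proximity-ligated using BsaI/T4 ligase for 1 h at 37 °C, PCR-amplified and read on an Illumina NextSeq500. Each hexamer's frequency of reads for a factor, divided by the matching frequency for the tag-only sample, gives the binding signal.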

The next assay has as its target ETV5 (Homo sapiens, UniProt P41161 1-510). Conditions: protein: recombinant; tags: N-terminal GST; dsDNA, one strand shown. The gist of the method: as §1
The target of another assay is HSF1 (Homo sapiens, UniProt Q00613 1-529). As to conditions: protein: recombinant; tags: N-terminal GST; chain copies: 3; dsDNA, one strand shown. The method, boiled down: as §1
HSF1, sequence (Q00613 whole entry): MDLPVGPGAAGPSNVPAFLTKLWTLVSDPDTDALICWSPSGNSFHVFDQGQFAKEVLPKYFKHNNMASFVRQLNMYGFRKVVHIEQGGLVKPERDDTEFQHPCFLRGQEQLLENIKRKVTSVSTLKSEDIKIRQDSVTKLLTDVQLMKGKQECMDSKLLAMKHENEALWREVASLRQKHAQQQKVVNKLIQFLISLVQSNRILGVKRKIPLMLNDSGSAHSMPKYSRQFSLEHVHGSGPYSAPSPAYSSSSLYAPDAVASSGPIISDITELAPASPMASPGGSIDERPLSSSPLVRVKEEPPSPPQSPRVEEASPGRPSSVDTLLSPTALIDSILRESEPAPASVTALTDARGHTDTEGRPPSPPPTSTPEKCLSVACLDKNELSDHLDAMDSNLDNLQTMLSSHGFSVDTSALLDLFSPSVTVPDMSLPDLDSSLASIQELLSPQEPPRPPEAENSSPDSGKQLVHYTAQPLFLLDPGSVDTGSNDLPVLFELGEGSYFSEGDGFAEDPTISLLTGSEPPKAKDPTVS
In another assay the target is T2, SPIC (Homo sapiens, UniProt Q8N5J4 1-248).
T2 sequence: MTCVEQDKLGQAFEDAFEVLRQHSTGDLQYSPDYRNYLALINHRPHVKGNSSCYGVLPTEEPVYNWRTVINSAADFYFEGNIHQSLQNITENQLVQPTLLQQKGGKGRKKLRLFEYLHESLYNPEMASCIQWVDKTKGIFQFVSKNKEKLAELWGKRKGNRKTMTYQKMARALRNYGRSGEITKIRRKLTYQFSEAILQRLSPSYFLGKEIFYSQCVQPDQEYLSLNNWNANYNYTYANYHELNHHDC
As to conditions: protein: recombinant; tags: N-terminal GST; dsDNA, one strand shown. The gist of the method: as §1

The target of another assay is ELF4 (Homo sapiens, UniProt Q99607 1-663). As to conditions: protein: recombinant; tags: N-terminal GST; dsDNA, one strand shown. The gist of the method: as §1
ELF4, sequence (Q99607 whole entry): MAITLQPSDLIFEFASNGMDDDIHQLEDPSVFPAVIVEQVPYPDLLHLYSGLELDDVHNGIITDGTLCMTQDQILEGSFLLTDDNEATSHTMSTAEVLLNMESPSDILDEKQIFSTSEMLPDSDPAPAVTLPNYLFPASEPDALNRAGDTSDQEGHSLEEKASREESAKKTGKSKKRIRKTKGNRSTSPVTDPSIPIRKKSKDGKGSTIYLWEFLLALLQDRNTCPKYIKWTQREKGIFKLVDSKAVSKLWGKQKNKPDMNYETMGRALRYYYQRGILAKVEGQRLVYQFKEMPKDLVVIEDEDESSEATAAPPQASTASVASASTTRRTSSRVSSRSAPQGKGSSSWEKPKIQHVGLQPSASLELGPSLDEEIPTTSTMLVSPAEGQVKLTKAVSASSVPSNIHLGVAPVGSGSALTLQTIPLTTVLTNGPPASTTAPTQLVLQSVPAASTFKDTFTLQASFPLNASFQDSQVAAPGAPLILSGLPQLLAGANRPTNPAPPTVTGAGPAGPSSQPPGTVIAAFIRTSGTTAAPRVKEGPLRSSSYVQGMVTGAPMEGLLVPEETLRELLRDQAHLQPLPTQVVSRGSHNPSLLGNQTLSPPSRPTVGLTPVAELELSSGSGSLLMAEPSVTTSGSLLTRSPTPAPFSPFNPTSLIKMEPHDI
A further assay has as its target T3, ELK4 (Homo sapiens, UniProt P28324-2 1-405).
T3 sequence: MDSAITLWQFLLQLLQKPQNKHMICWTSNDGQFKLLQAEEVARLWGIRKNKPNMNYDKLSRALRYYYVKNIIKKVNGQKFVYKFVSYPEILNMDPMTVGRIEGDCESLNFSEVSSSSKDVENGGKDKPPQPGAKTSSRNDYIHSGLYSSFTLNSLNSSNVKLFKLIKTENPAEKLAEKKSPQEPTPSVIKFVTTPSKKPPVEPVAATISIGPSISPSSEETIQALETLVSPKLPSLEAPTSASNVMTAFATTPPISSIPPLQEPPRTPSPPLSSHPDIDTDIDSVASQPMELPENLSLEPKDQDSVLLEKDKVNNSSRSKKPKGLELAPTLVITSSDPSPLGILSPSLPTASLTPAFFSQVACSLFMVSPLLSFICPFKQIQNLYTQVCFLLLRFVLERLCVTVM
Conditions: protein: recombinant; tags: N-terminal GST; dsDNA, one strand shown. The gist of the method: as §1

The target of another assay is T4, ETV2 (Homo sapiens, UniProt O00321 1-342).
T4 sequence: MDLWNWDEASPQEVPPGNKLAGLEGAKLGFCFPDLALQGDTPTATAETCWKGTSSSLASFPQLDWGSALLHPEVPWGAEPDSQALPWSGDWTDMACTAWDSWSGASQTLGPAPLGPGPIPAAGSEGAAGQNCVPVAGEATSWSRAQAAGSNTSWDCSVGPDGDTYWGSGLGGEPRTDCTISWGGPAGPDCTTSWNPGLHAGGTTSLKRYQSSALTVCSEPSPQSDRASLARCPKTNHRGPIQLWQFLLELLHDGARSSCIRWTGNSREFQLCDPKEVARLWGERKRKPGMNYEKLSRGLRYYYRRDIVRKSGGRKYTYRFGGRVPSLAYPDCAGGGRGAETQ
As to conditions: protein: recombinant; tags: N-terminal GST; dsDNA, one strand shown. The gist of the method: as §1

The target in another assay is T5, ELF3 (Homo sapiens, UniProt P78545 1-371).
T5 sequence: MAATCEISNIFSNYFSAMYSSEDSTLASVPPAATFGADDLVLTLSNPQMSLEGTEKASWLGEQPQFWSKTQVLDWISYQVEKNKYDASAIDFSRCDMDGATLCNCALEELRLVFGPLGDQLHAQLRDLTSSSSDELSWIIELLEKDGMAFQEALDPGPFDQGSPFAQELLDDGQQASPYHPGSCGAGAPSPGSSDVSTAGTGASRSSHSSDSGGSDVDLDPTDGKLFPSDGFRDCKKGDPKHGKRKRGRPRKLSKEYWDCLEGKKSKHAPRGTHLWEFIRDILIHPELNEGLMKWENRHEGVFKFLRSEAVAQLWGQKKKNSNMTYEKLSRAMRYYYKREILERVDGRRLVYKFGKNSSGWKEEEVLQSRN
Conditions: protein: recombinant; tags: N-terminal GST; dsDNA, one strand shown. The gist of the method:
as §1

A further assay concerns the target CRX (Homo sapiens, UniProt O43186 1-299). As to conditions: protein: recombinant; tags: N-terminal GST; dsDNA, one strand shown. The method, boiled down:
as §1

A further assay addresses ETV1 (Homo sapiens, UniProt P50549 1-477). As to conditions: protein: recombinant; tags: N-terminal GST; dsDNA, one strand shown. The method, boiled down: as §1
A further assay has as its target T6, ERF (Homo sapiens, UniProt P50548 1-548).
T6 sequence: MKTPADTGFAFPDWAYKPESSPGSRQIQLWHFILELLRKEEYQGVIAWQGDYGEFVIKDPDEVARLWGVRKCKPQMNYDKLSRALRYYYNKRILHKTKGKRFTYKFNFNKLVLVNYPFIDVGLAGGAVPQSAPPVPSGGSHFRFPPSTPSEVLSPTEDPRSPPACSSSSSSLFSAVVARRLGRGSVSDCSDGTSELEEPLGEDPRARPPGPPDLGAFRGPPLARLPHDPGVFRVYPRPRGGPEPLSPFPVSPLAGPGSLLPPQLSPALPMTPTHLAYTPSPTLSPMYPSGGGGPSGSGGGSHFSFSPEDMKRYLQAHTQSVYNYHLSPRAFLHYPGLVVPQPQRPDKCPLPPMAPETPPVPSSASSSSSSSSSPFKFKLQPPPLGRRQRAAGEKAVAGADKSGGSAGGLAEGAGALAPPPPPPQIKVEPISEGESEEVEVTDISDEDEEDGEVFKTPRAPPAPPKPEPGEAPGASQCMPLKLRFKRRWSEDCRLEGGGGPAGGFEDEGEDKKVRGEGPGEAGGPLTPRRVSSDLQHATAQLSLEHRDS
Conditions: protein: recombinant; tags: N-terminal GST; dsDNA, one strand shown. The gist of the method: as §1

Another assay addresses T7, ETV3L (Homo sapiens, UniProt Q6ZN32 1-361).
T7 sequence: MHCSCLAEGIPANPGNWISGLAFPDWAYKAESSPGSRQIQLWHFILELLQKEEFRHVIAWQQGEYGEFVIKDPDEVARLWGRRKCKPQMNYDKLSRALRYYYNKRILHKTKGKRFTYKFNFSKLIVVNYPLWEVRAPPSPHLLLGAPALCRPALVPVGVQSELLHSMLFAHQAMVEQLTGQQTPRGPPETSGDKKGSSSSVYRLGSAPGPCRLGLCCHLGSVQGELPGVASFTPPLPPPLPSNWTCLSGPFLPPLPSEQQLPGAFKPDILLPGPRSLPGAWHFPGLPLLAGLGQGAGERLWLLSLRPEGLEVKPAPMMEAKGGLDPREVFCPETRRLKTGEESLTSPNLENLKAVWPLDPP
Conditions: protein: recombinant; tags: N-terminal GST; dsDNA, one strand shown. The method, boiled down:
as §1

A further assay deals with T8, ETS2 (Homo sapiens, UniProt P15036 1-469).
T8 sequence: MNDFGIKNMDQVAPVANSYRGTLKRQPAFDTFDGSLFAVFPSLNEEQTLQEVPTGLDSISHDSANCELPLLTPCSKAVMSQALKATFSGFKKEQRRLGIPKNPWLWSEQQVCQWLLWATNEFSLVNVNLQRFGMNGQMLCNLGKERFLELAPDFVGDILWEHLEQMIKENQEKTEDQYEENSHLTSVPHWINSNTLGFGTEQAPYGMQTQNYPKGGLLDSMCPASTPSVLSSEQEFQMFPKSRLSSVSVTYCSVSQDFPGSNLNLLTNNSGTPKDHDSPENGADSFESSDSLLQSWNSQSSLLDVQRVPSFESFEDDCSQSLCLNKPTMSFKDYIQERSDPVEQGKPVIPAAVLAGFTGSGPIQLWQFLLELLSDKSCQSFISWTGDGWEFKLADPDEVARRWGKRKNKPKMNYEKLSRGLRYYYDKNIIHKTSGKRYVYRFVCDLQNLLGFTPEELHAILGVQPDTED
As to conditions: protein: recombinant; tags: N-terminal GST; dsDNA, one strand shown. The gist of the method: as §1

For another assay, the target named is T9, SPDEF (Homo sapiens, UniProt O95238 1-335).
T9 sequence: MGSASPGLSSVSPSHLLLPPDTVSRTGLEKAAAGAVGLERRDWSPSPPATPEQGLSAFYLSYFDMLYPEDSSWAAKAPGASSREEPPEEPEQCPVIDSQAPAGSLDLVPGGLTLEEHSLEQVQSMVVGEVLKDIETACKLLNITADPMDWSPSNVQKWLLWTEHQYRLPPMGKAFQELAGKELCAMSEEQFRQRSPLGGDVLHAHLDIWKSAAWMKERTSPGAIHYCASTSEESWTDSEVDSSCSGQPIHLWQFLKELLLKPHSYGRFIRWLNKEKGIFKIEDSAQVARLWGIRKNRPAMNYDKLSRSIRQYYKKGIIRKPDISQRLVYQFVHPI
Conditions: protein: recombinant; tags: N-terminal GST; dsDNA, one strand shown. The gist of the method: as §1

The target in a further assay is T10, ETV7 (Homo sapiens, UniProt Q9Y603 1-341).
T10 sequence: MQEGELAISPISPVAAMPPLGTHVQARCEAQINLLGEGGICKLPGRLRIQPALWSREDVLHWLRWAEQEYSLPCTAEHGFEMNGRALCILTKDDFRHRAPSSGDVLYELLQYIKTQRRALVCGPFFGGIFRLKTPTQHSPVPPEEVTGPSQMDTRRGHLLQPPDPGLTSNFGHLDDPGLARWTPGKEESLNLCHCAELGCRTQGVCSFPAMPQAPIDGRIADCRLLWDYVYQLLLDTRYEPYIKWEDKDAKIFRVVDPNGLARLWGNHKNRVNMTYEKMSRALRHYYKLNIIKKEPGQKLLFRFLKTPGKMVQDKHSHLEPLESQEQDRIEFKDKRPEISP
Conditions: protein: recombinant; tags: N-terminal GST; dsDNA, one strand shown. The gist of the method: as §1

For the next assay, the target named is T11, ELF5 (Homo sapiens, UniProt Q9UKW6-2 1-255).
T11 sequence: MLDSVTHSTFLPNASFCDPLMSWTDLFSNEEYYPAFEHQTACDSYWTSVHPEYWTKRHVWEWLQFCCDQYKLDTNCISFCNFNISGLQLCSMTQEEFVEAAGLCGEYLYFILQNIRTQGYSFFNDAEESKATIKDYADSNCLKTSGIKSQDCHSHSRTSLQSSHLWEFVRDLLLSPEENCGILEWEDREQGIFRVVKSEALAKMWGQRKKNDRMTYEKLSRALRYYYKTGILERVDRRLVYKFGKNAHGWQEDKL
As to conditions: protein: recombinant; tags: N-terminal GST; dsDNA, one strand shown. The method, boiled down: as §1

Another assay has as its target T12, ETV3 (Homo sapiens, UniProt P41162-2 1-143).
T12 sequence: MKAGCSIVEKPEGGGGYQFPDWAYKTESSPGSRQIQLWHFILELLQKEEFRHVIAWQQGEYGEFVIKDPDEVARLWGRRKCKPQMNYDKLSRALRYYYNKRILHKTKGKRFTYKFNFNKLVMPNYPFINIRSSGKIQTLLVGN
As to conditions: protein: recombinant; tags: N-terminal GST; dsDNA, one strand shown. The method, boiled down: as §1

A further assay has as its target ETV6 (Homo sapiens, UniProt P41212 1-452). As to conditions: protein: recombinant; tags: N-terminal GST; dsDNA, one strand shown. The method, boiled down:
as §1

ETV6, sequence (P41212 whole entry): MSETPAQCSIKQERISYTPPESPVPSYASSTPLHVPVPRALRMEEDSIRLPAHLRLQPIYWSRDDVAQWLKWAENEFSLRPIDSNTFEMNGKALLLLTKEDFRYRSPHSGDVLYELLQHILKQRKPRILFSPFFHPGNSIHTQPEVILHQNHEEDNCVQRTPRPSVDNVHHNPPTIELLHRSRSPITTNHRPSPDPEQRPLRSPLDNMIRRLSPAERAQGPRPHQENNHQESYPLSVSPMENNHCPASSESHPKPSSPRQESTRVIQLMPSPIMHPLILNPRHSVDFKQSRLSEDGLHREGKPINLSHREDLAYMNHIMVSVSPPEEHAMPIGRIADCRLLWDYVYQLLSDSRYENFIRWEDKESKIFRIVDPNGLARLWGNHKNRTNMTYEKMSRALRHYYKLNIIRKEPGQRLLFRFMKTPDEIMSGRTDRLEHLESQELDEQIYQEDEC
CRX, sequence (O43186 whole entry): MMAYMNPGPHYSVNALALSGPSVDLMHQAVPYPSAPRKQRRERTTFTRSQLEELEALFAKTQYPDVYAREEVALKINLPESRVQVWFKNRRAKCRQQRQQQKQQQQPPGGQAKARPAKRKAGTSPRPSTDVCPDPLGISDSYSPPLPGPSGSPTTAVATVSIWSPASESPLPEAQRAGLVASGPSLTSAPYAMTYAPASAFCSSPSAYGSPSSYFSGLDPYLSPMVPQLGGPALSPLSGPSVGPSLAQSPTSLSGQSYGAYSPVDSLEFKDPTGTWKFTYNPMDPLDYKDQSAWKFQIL
ETV1, sequence (P50549 whole entry): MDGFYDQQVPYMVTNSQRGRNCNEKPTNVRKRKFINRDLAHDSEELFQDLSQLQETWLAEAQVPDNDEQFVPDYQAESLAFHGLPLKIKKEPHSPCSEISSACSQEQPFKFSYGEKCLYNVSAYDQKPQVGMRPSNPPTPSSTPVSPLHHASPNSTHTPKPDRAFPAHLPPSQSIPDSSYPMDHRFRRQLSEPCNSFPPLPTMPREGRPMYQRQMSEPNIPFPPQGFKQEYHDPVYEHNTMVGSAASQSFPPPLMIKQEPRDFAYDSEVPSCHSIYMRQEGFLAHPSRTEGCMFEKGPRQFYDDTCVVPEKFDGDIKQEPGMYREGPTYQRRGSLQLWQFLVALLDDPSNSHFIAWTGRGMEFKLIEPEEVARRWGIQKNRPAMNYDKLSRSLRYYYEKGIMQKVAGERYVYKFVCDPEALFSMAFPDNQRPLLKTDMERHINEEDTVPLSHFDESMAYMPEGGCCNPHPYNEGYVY
ETV5, sequence (P41161 whole entry): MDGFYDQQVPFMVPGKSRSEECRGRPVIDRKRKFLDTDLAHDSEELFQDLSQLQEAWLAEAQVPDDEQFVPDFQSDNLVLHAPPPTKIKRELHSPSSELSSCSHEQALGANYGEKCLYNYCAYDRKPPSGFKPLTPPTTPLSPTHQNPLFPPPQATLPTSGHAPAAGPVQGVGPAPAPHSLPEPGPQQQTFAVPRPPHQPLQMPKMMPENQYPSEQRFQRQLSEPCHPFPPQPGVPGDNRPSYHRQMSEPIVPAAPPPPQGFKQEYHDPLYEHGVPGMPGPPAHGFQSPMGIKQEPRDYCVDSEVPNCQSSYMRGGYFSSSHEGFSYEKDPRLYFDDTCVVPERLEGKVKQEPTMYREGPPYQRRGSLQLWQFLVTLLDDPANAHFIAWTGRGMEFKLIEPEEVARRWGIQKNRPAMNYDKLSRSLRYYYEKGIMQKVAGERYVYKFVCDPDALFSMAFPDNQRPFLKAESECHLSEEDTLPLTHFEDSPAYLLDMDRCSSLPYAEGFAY

As to GCTTTC, the binding signal is 1.25 fold enrichment (6-mer frequency, TF over GST control) with FEV; 1.24 fold enrichment (6-mer frequency, TF over GST control) in the assay with ETV5; 1.35 fold enrichment (6-mer frequency, TF over GST control) in the assay with HSF1; 1.06 fold enrichment (6-mer frequency, TF over GST control) in the assay with SPIC; 1.23 fold enrichment (6-mer frequency, TF over GST control) with ELF4; 1.26 fold enrichment (6-mer frequency, TF over GST control) with ELK4. Besides, the binding signal with ETV2 was 1.59 fold enrichment (6-mer frequency, TF over GST control); with ELF3 it was 1.47 fold enrichment (6-mer frequency, TF over GST control); with CRX, 1.33 fold enrichment (6-mer frequency, TF over GST control); in the assay with ETV1, 1.35 fold enrichment (6-mer frequency, TF over GST control); in the assay with ERF, 1.28 fold enrichment (6-mer frequency, TF over GST control); with ETV3L, 1.29 fold enrichment (6-mer frequency, TF over GST control). In addition, the binding signal in the assay with ETS2 was 1.24 fold enrichment (6-mer frequency, TF over GST control); with SPDEF, 1.18 fold enrichment (6-mer frequency, TF over GST control); with ETV7, 1.31 fold enrichment (6-mer frequency, TF over GST control); with ELF5, 1.23 fold enrichment (6-mer frequency, TF over GST control); in the assay with ETV3, 1.25 fold enrichment (6-mer frequency, TF over GST control); with ETV6, 1.23 fold enrichment (6-mer frequency, TF over GST control).
